Test results from PubChem BioAssay AID1259318 (Sanford-Burnham Center for Chemical Genomics, 2017).
Among all 370,000 compounds or so, about 3,000 (0.81%) were called active.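 The calls were made as follows: active = activity above about 14% (limit read from the data; passing the limit was not always enough); inactive = the rest.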 Many of the other results were omitted from the sample, so actives are more common in it than they were.

Target: Nuclear receptor subfamily 1 group D member 1 (Homo sapiens) (UniProt P20393)
Assay: Rev-erbα–DNA interaction modulation – biochemical, FITC-DNA, fluorescence polarization, uHTS, primary screen (AID 1259318);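 also: 0% = DMSO wells with 35 nM protein and 100% = DMSO wells with 750 nM protein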
Conditions: Rev-erbα–FITC-DNA binding, 90 min, at 10 µM, hits give high values

Chain of Nuclear receptor subfamily 1 group D member 1 (Homo sapiens) (P20393 whole entry, looked up): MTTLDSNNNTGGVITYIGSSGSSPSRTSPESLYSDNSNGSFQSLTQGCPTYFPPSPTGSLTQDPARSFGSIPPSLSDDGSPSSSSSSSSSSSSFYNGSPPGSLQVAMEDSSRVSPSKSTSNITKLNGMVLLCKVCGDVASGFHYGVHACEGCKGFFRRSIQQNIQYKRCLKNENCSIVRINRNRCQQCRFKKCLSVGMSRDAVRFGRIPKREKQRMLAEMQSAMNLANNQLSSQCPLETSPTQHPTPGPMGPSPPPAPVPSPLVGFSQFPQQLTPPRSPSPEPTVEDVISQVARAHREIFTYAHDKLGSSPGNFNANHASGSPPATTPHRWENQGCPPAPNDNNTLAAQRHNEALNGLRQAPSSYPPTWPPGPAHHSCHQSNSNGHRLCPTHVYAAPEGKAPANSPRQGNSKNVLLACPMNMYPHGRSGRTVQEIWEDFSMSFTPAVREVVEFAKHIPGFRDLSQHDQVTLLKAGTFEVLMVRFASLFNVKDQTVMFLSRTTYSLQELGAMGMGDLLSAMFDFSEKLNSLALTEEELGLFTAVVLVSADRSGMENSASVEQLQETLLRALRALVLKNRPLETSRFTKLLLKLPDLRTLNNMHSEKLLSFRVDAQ

SMILES	activity
COc1ccc(C(=O)OCCN(C)C2CN(Cc3cn(Cc4cccc(C)c4)nn3)S(=O)(=O)C2)cc1OC (stereo unspecified)	-5.04% (inactive)
CCOC(=O)C1CCN(C(=O)C(C)(C)NC(=O)Nc2ccc(F)c(F)c2)CC1	-2.08% (inactive)
CCc1c(-c2ccccc2)nc(N)c(C#N)c1-c1cccs1	12% (inactive)
Cc1ccc2c(cnn2C(=O)CCC(=O)NC2CCCC2)c1	8.51% (inactive)
CSc1ccccc1NC(=O)CN(C)CC(=O)Nc1cccc(Br)c1	-5.77% (inactive)
COc1ccc2sc(-c3ccccc3OC)c(-c3ccc(OCCN4CCCC4)cc3)c2c1	2.94% (inactive)
COC(=O)Cn1c(=NC(=O)CSCC(=O)Nc2cc(C)on2)sc2ccccc21	3.13% (inactive)
CN(C(=O)COc1ncnc2c1cnn2-c1ccccc1)C1CCCCC1	1.94% (inactive)
O=C(N/N=C/c1ccc(OCC2COCCO2)cc1)c1ccc(Br)cc1 (stereo unspecified)	-0.42% (inactive)
O=C(Nc1ccc(F)cc1)C1CCCN(S(=O)(=O)c2ccc(-n3cnnn3)cc2)C1 (stereo unspecified)	4.65% (inactive)
COC(=O)CN1C(=O)C(C)(C)Oc2ccc(C(=O)Nc3cccc(OC)c3)cc21	6.32% (inactive)
COc1ccc(CN2C/C(=C/c3ccccc3)N3C(=O)C[C@@H](c4ccccc4)N=C23)c(OC)c1	-2.77% (inactive)
Cc1cc(NC(=O)CSc2nc(C(C)C)nc3sc4c(c23)CCC(C)C4)no1 (stereo unspecified)	58.2% (active)
Cc1cccc(OCCC(=O)Nc2cc(S(=O)(=O)N3CCCCC3)ccc2N2CCOCC2)c1	-0.99% (inactive)
COc1ccc(C(=O)Nc2cccc(NC(=O)c3ccc(OC)cc3OC)n2)c(OC)c1	22.5% (active)
CCOC(=O)c1sc(NC(=O)CCN2CCOCC2)c(C(=O)OCC)c1C	30.6% (active)
CC(C)CC(=O)Nc1cc(C(F)(F)F)ccc1N1CCOCC1	-4.25% (inactive)
O=C(CCn1c(=S)[nH]c2cc3c(cc2c1=O)OCO3)NCc1ccc(Cl)cc1	21.7% (active)
CCc1ccc2c(c1)cc(CN(C(=S)Nc1ccccc1Cl)C1CC1)c1nnnn12	18.7% (active)
CN(C)c1ccc(/C=C2\NC(=S)N(Cc3ccccc3)C2=O)cc1	40.1% (active)
Cc1cc(Cl)ccc1NNC(=O)c1snnc1C	3.67% (inactive)
COCC(=O)N[C@@H]1C[C@@H]2O[C@@H](CO)CC[C@@H]2O[C@@H]1CCc1ccc(-c2ccccc2)cc1	-1.13% (inactive)
CCCCCCSc1ccc([C@@H]2[C@H]3C(=O)N(CC)C(=O)[C@H]3[C@]3(C(=O)OC)CCCCN23)cc1	-1.1% (inactive)
Cc1cccc([C@@H]2[C@@H]3C(=O)N(C)C(=O)[C@@H]3[C@@H]3C(=O)Nc4ccccc4C(=O)N23)c1	1.77% (inactive)
CC(C)CCn1c(CN(C)Cc2ccccc2)nc2c1c(=O)n(C)c(=O)n2C	3.74% (inactive)
COc1cc(OC)c2c(-c3cccc(-c4cccc(N)c4)c3)cc(=O)oc2c1	-9.12% (inactive)
